Abeta rescue = A-beta toxicity reversal in yeast; 0.063% of 410,000 active; Potency, µM (titrated, usually from 46.1 µM), most hits filed as activators; yeast expressing A-beta42, growth rescue, OD600, 48 h; response scale: 0% DMSO, 100% iron-clioquinol control; further: nearly all actives have a fitted effect of over 55% in size
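Yeast growth medium received pinned compounds, then yeast cells expressing toxic A-beta were added; plates incubated at 30 C for 48 hr. Growth read as absorbance at 600 nm, normalized to DMSO and equimolar FeCl3 plus clioquinol controls.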
TDP-43 yeast inh = rescues yeast growth from TDP-43 toxicity. Potency, µM (doses to about 46.1 µM), for inactives: at the highest dose growth rescue (activation), actives largely listed as activators. 1.8% of 410,000 active. TDP-43 expressing yeast growth rescue, BacTiter-Glo, 24 h. AID 652104; further: % of control where 0% means no effect; nearly all actives have a fitted effect of over 50% in size
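Growth rescue of TDP-43-toxic yeast measured as ATP luminescence (BacTiter-Glo). Cells grown to mid-log in raffinose, induced in galactose at OD600=0.02, exposed to compound 24 hr at 30 deg C.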
Mito fusion act = inhibitors of mitochondrial division or activators of mitochondrial fusion; S. cerevisiae fusion-defective mutant growth rescue, CellTiterGlo 48 h; Potency, µM (doses to about 46.1 µM), for the others: top-dose growth rescue (activation), actives largely listed as activators; 0.23% of 320,000 active; further: % of control where 0% means no effect; nearly all actives have a fitted effect of over 45% in size
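Compounds are tested for their ability to restore growth of mitochondrial fusion-defective yeast strains at non-permissive 37C in YPEG medium over 48 hours. Viability is quantified by luciferase luminescence.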
aSyn rescue = rescues yeast growth from alpha-synuclein toxicity; Yeast expressing alpha-synuclein, growth rescue, BacTiter-Glo, 24 h; 0.14% of 370,000 active; Potency, µM (top dose mostly 46.1 µM), for inactives: at the top dose growth rescue (activation), actives largely listed as activators; further: % of control where 0% means no effect; nearly all actives have a fitted effect of over 65% in size
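Readout is rescue of growth in alpha-synuclein-expressing yeast, so inhibitors of toxicity appear as activators. Growth after 24 hr at 30 deg C in galactose medium is quantified by luminescence.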
FUS suppressor = suppressors of FUS proteinopathy in yeast; S. cerevisiae FUS-expressing, growth rescue, OD600, 24 h; Potency, µM (top dose mostly 76.6 µM), hits mostly activators; 0.24% of 390,000 active; AID 1347120;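 further: plate controls were DMSO vehicle for no effect and reference control for full effect; nearly all actives have a fitted effect of over 55% in size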
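Galactose (2%) drives FUS expression in yeast precultured in raffinose; seeding density OD 0.005. Test compounds incubated 24hr at 30C and 99% humidity before absorbance at 600 nm was measured.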
* = called active by the depositor; i = inactive; ? = inconclusive; . = no result shown. Most compounds without a hit are left out; they make up all but 2.2% or so of the library. The call rests on the fitted dose curve; in most records, active means well fitted curve in the direction sought with a large enough effect; inconclusive means small, poorly fitted or top-dose-only effect, or another doubt; inactive means no such curve, though single readings can be large; an effect the other way counts as inactive or inconclusive. Potency means the concentration at half of the fitted maximal effect.

SMILES	Abeta rescue	TDP-43 yeast inh	Mito fusion act	aSyn rescue	FUS suppressor
c1ccc(-c2nc(-c3cnc4ccccc4n3)cs2)cc1	.	.	.	-18%	.
Cc1cc(N)c2ccccc2[n+]1CCCCCCCCCC[n+]1c(C)cc(N)c2ccccc21	.	.	2.6µM*	-49%	.
CCN1CCCC1CN(Cc1cc2ccc(C)c(C)c2[nH]c1=O)C(=O)Nc1ccccc1OC (stereo not given)	i	-23%	-3%	0%	10µM*
Cc1cccc(-c2noc(CN(C(=O)COc3ccc(C(C)C)cc3)C(C)C)n2)c1	i	11%	.	.	i
COc1ccc(NCc2ccc([N+](=O)[O-])s2)cc1	i	?	12%	20%	i
O=C(NCc1ccc(F)cc1)c1cc2cccc3c2n1CCS3	i	14µM*	.	.	i
Oc1ccc(N2CCN(c3ncnc4sc(-c5ccccc5)cc34)CC2)cc1	i	11µM*	1%	?	?
O=C(Nc1ccccc1)c1cc(C2CCCN(C(=O)CCc3ccccc3)C2)on1 (stereo not given)	i	18µM*	.	0%	i
O=C(Nc1ccccc1Oc1ccccc1)c1ccc(Br)o1	i	4%	?	1%	i
COc1ccc(CCNC(=O)CCc2cn(Cc3ccc(C)cc3)c3ccccc23)cc1OC	i	13%	.	.	i
CC1(C)SC2c3ccccc3C(=O)N2[C@@H]1C(=O)NC1CCCC1 (stereo not given in full)	i	1%	17%	-8%	i

Assay outcomes (PubChem)
